From PubChem BioAssay (NCI) come the findings set out here.

What all share (assay): NCI-60 one-dose screen, 48 h (100 = growth as untreated, 0 = no growth, -100 = all killed)
Test [1] concerns A549/ATCC NSCLC. Conditions: 10 µM unless noted.
Test [2] has as its system K-562 leukemia. Conditions: 10 µM unless noted.
Test [3] has as its system SF-295 CNS. Conditions: 10 µM unless noted.
The subject of test [4] is SF-539 CNS. Conditions: 10 µM unless noted.
Test [5] deals with UACC-257 melanoma. To be noted: 10 µM unless noted.
Test [6] deals with HCT-15 colon. To be noted: 10 µM.
Test [7] deals with HT29 colon. Conditions: 10 µM unless noted.
For test [8], the system named is SNB-75 CNS. Conditions: 10 µM unless noted.
In test [9] the test system is PC-3 prostate. To be noted: 10 µM unless noted.
Test [10] has as its system SK-MEL-5 melanoma. Conditions: 10 µM unless noted.
For test [11], the system named is SK-MEL-2 melanoma. To be noted: 10 µM unless noted.
The test system of test [12] is ACHN renal. To be noted: 10 µM unless noted.
The subject of test [13] is A498 renal. To be noted: 10 µM unless noted.
Test [14] relates to HL-60(TB) leukemia. To be noted: 10 µM unless noted.
Test [15] relates to OVCAR-8 ovarian. Conditions: 10 µM unless noted.
Test [16] deals with OVCAR-4 ovarian. To be noted: 10 µM unless noted.
Test [17] relates to IGROV1 ovarian. To be noted: 10 µM.
For test [18], the system named is HS 578T breast. To be noted: 10 µM unless noted.
Test [19] relates to T-47D breast. Conditions: 10 µM unless noted.
Test [20] has as its system HCC-2998 colon. To be noted: 10 µM unless noted.

About 83,000 compounds went through this panel and 20% of them were active in at least one assay; those are over-represented in the sample as a whole.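 Single-concentration screen, 48 h exposure, 96-well plates. Endpoint: percent growth. Below 10 = active.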 Unmarked numbers belong to inactive results. Activity calls are given as the source filed them.

For `O=[N+]([O-])c1ccccc1N1CCNCC1`, the growth in [1] was 95%; in test [2] it was 91.7%; in test [3], 104%; in test [4], 99.8%; in test [5] it was 94.4%; in test [6], 105%. Further, the growth in test [7] was 85.4%; in test [8] it was 92.5%; in [9] it was 103%; in test [10], 102%; in test [11], 106%; in test [12] it was 105%. Besides, the growth is 97.6% in test [13]; 80.1% in [14]; 107% in [15]; 99.4% in test [16]; 85% in test [17]; 107% in [18]. Besides, the growth is -4.84% (active) in test [19] and 100% in test [20].

On to `[O]=[Sn]([CH]1CCCCC1)[CH]1CCCCC1`, for which the growth was -83.3% (active) in test [1]; -8.85% (active) in test [2]; -85.6% (active) in test [3]; -92.5% (active) in test [4]; -88.3% (active) in test [5]; -78.1% (active) in test [6]. Besides, the growth in test [7] was -52.8% (active); in [8], -99.9% (active); in [9], -91.2% (active); in [10] it was -98.5% (active); in [11], -63.2% (active); in [12], -99.3% (active). In addition, the growth is -98% (active) in [13]; 7.49% (active) in test [14]; -66.2% (active) in test [15]; -98.7% (active) in test [16]; -90.9% (active) in [17]; -19.5% (active) in test [18]. In addition, the growth in test [19] is -86.7% (active); in test [20], -98.6% (active).

As for `O=C(O)c1nn(Cc2ccc(Cl)cc2)c2ccccc12`, the growth is 102% in [1]; 104% in test [2]; 102% in [4]; 93.1% in test [5]; 102% in test [6]; 118% in test [7]. The growth in test [8] is 95.9%; in [9], 98.7%; in test [10] it was 97.2%; in test [11], 114%; in [12], 117%; in test [13], 96.5%. Besides, the growth is 103% in test [14]; 92.7% in test [15]; 100% in [16]; 122% in [17]; 105% in test [18]; 104% in [19]. The growth in test [20] is 120%.

As to `CC(C)C1c2ccc(O)cc2Oc2nc(N)c(C#N)c(N)c21` (centres undefined), the growth in test [1] was 91.4%; in [2], 92.5%; in test [3], 107%; in [4], 93.5%; in test [5] it was 105%; in test [6], 107%. For the same molecule, the growth in test [7] was 109%; in test [8], 81.4%; in test [9], 92.1%; in test [10] it was 91%; in test [11], 109%; in test [12], 92.5%. Besides, the growth is 88.4% in [13]; 102% in [14]; 96.2% in [15]; 101% in test [16]; 111% in test [17]; 91.4% in [18]. Further, the growth in [19] is 87.5%.

With `Cc1ccccc1O`, the growth in [1] was 100%; in [2], 119%; in [3], 135%; in test [4], 104%; in test [5] it was 106%; in test [6] it was 106%. The growth in [7] is 110%; in test [9], 96.4%; in test [10], 106%; in [11], 109%; in test [12], 103%; in test [13], 129%. Moreover, the growth in test [14] was 110%; in test [15] it was 103%; in test [16], 101%; in [17] it was 102%; in test [18], 132%; in test [19] it was 94.9%. Further, the growth in [20] is 99.4%.

For `ClCCN(CCCl)c1nc(Cl)c(C2CC(c3ccccc3)=NN2c2ccccc2)s1` (centres undefined), the growth in [1] is 88.9%; in [2], 68.3%; in test [3], 98.6%; in test [4], 102%; in test [5] it was 85.8%; in test [6], 101%. Also, the growth in [7] is 82.5%; in test [8] it was 78.9%; in test [9], 75.8%; in test [10] it was 89.1%; in test [11], 93.9%; in test [12], 89.6%. For the same molecule, the growth is 103% in test [13]; 101% in test [14]; 90.3% in test [15]; 87.1% in test [16]; 107% in test [17]; 87.4% in test [18]. Moreover, the growth was 66.3% in test [19] and 110% in test [20].

Take `COc1cc(/C=C\c2cc(OC)c(OC)c(OC)c2)cc(N/C=C\C(=O)c2ccc(OC(F)(F)F)cc2)c1OC`: the growth in [1] is 19.4%; in test [2] it was 4.67% (active); in test [3], 9.29% (active); in test [4] it was -31.5% (active); in test [5], 51.1%; in [6], 9.36% (active). Further, the growth was -36.6% (active) in [7]; -8.84% (active) in test [8]; 42.6% in test [9]; 27.6% in test [10]; -13.4% (active) in test [11]; 43% in test [12]. For the same molecule, the growth in test [13] is -1.24% (active); in [14], 11%; in test [15], 30%; in test [16], 57.4%; in test [17], 48.3%; in test [18], 29.4%. The growth in [19] is 37.9%.

Regarding `CC(C)(C)NCC(O)c1ccccc1Cl` (centres undefined), the growth in [1] was 11.5%; in test [2] it was 17.5%; in test [3] it was -3.79% (active); in test [4] it was 7.78% (active); in [5], 54.5%; in test [6], 58.9%. Moreover, the growth in [7] was 2.91% (active); in [8], -24.4% (active); in test [9], 18%; in [11], -20.2% (active); in test [12], 53.7%; in test [13], -9.2% (active). In addition, the growth in test [14] is 1.68% (active); in test [15], 9.87% (active); in test [16], 60.3%; in test [17] it was 45.5%; in test [18], 3.29% (active); in [19], 51.5%. In addition, the growth in test [20] is -28.8% (active).

`C1CN1c1nc(N2CC2)nc(N2CC2)n1`: the growth is 59.8% in test [1]; 26.4% in test [2]; 14.2% in test [3]; -7.16% (active) in test [4]; 43.7% in [5]; 23.8% in [6]. Besides, the growth is 44.9% in test [7]; -17.6% (active) in test [8]; 45.2% in [9]; 20.1% in test [10]; 76.9% in test [11]; -29.7% (active) in test [12]. For the same molecule, the growth was 57.9% in test [13]; 0.901% (active) in test [14]; 44.6% in test [16]; -3.62% (active) in test [17]; 72.3% in test [18]; 26.7% in [19]. Moreover, the growth in test [20] is 49.7%.
